From PubChem BioAssay (NCATS) come the findings set out here.

SMILES strings stand for the structures. Several values for one entry are separate records, joined by “and”; a condition that tells them apart may be missing. Equal values may be shown once. Records with an inconclusive call do not appear. Activity calls are given as the source filed them. Calls follow the shape of the dose curve; as a rule, active = well fitted cell-killing curve with a large enough effect; inconclusive = small, poorly fitted or top-dose-only effect; inactive = no such curve, though single readings can be large or run the other way.
Potency is read from the fitted curve at half-maximal effect.

A short description of this experiment: qHTS of pediatric cancer cell lines to identify multiple opportunities for drug repurposing: Primary screen for NB1643 cells (AID 1347099). Also: nearly all actives have a fitted effect of over 50% in size. Particulars: NB1643 neuroblastoma viability, CellTiter-Glo luminescence, 48 h; series mostly up to 46 µM; activity change, negative = cytotoxic: at the top concentration. The text has this:
Drug repurposing or repositioning has been offered as a strategy for drug development in oncology programs. This approach has special potential for childhood cancers and other rare or orphan diseases, where the expected return on new drug development has been a disincentive to pharmaceuticals. […] In this project we exploit the poly-pharmacology of drugs to discover new indications via phenotypic screening of a panel of 19 well-characterized cell lines derived from solid tumors seen in children and adolescents. The goal is to identify approved drugs with previously unrecognized anticancer properties that has the potential to reveal new mechanisms and biological processes involved in carcinogenesis or drug resistance. We employed a titration-based paradigm (quantitative high-throughput screening or qHTS), where all compounds were tested at multiple concentrations for their effect on cell viability. Concentration-response curves (CRCs) were derived directly from the primary screen, and both potency and efficacy values were used to identify compounds with robust bioactivity profiles. We screened the NIH Chemical Genomics Center (NCGC) Pharmaceutical Collection (NPC) and Mechanism Interrogation Plate (MIPE) small molecule collections of approved and investigational compounds against these cell lines; and measured metabolically active cells after 48 hours of compound treatment as a proxy for cell viability. […] Assay Submitter: Nathalia J. Martinez, National Center for Advancing Translational Sciences, National Institutes of Health, Rockville, MD, USA; email: natalia.martinez@nih.gov Shen, M et al. Quantitative high-throughput phenotypic screening of pediatric cancer cell lines identifies multiple opportunities for drug repurposing. Oncotarget 2017 Dec 19;9(4):4758-4772. PMID 29435139.
The cells were obtained from University of North Carolina (UNC), Pediatric Preclinical Testing Program (PPT), and Coriell Institute (CI). qHTS cell viability assay: Cells were assayed in growth media at a density of 500-1,000 cells/well. Five microliters of cells were dispensed into 1,536-well, white, solid-bottom, TC-treated plates (Greiner Bio One) using a multidrop dispenser and incubated at 37 degrees C, 5% CO2, under a humidified atmosphere for 5 hours. Twenty-three nanoliters of compounds and controls (neutral control DMSO or positive control bortezomib at final concentration of 2.3 µM) were subsequently transferred by Kalypsys pintool. For primary screens, the MIPE collection was tested at 11-point dilutions (final concentrations range from 0.78 nM to 46 µM) and the NPC collection at 8-point dilutions (final concentrations range from 0.59 nM to 46 µM). Compounds tested in follow-up screens were assayed at 11-point dilutions. Cells were incubated for 48 hours, followed by addition of 3 µL of CellTiter-Glo (Promega). After a 15 min incubation at room temperature, samples were analyzed for luminescence intensity using a ViewLux High-throughput CCD imager equipped with clear filters.
On the technique in general: Quantitative high-throughput screening tests each substance at several concentrations.
Consider `Clc1ccc2c(c1)C(N1CCNCC1)=Nc1ccccc1O2`, for which the Potency result is “inactive”.
As to `CN(C)C(=O)C(CCN1CCC(O)(c2ccc(Cl)cc2)CC1)(c1ccccc1)c1ccccc1`, the Potency is 26.6 µM (active).
Take `NCCc1cnc[nH]1`: the “activity change, negative = cytotoxic” value was 21.7% (inactive).
Still for that read-out and setting: then `NS(=O)(=O)c1cc2c(cc1Cl)NCNS2(=O)=O`, with 11.5% (inactive); and `Cn1c(=O)c2[nH]cnc2n(C)c1=O`, with -15% (inactive); and `Cc1ccc(C(=O)Nc2ccc(S(=O)(=O)O)c3cc(S(=O)(=O)O)cc(S(=O)(=O)O)c23)cc1NC(=O)c1cccc(NC(=O)Nc2cccc(C(=O)Nc3cc(C(=O)Nc4ccc(S(=O)(=O)O)c5cc(S(=O)(=O)O)cc(S(=O)(=O)O)c45)ccc3C)c2)c1`, with 9.48% (inactive).
Still for that read-out and setting: the same measure for `CC(C)(Oc1ccc(C2CC2(Cl)Cl)cc1)C(=O)O` (stereo not given): 10.4% (inactive).
For the compound `O=c1c(-c2ccc(O)cc2)coc2cc(O)cc(O)c12`, the Potency result was “inactive”.
Still for that read-out and setting: then `C[C@](N)(Cc1ccc(O)c(O)c1)C(=O)O`, with “inactive”; and `COc1ccccc1OCC(O)CN1CCN(CC(=O)Nc2c(C)cccc2C)CC1` (stereo not given), with “inactive”.
`NC12CC3CC(CC(C3)C1)C2`: the “activity change, negative = cytotoxic” value was 2.96% (inactive).
Still for that read-out and setting: then `CN1CCC(=C2c3ccccc3CC(=O)c3sccc32)CC1`, with 0% (inactive); and `NCCS(=O)(=O)O`, with 3.19% (inactive); and `Clc1ccc2nsnc2c1NC1=NCCN1`, with 30.3% (inactive).
For `O=c1[nH]cc(F)c(=O)[nH]1`, the Potency is 5.26 µM (active).
As for `CC(COc1ccccc1)N(CCCl)Cc1ccccc1` (stereo not given), the “activity change, negative = cytotoxic” value was 2.88% (inactive).
With `CC[C@@]1(O)C(=O)OCc2c1cc1n(c2=O)Cc2cc3c(CN(C)C)c(O)ccc3nc2-1`, the Potency is 26.6 nM (active) and 296 nM (active).
In the case of `COc1nc(C)nc(Cl)c1NC1=NCCN1`, the Potency result is “inactive”.
In the case of `Clc1ccc(C(c2ccccc2Cl)C(Cl)Cl)cc1` (stereo not given), the “activity change, negative = cytotoxic” value is -15.6% (inactive).
On the same count and under the same terms, the same measure for `NC(CO)C(=O)NNCc1ccc(O)c(O)c1O` (stereo not given): -3.7% (inactive).
On to `CCc1cccc2c3c([nH]c12)C(CC)(CC(=O)O)OCC3` (stereo not given), for which the “activity change, negative = cytotoxic” value was -9.76% (inactive).
The same measure, in the same setting: the same measure for `Cc1cc(C(C)(C)C)c(O)c(C)c1CC1=NCCN1`: 0% (inactive).
With `Nc1nnc(-c2cccc(Cl)c2Cl)c(N)n1`, the “activity change, negative = cytotoxic” value is 16.2% (inactive).
`NCCCCCC(=O)O`: the Potency entry is “inactive”.
`CN(C)c1nc(N(C)C)nc(N(C)C)n1`: the “activity change, negative = cytotoxic” value is 0% (inactive).
For the compound `CN1C2CCC1CC(OC(=O)C(CO)c1ccccc1)C2` (stereo not given), the “activity change, negative = cytotoxic” value is 9.93% (inactive).
`CN1CCN(C2=Nc3cc(Cl)ccc3Nc3ccccc32)CC1`: the Potency result was “inactive”.
Turning to `Cc1ccccc1N1C(=O)c2cc(S(N)(=O)=O)c(Cl)cc2NC1C` (stereo not given), the Potency entry is “inactive”.
Same read-out and setting: then `CC(C)Cc1ccc(C(C)C(=O)O)cc1` (stereo not given), with “inactive”; and `Cc1cn([C@H]2C=C[C@@H](CO)O2)c(=O)[nH]c1=O`, with “inactive”.
Turning to `CC1(CN2CCC(n3c(=O)[nH]c4ccccc43)CC2)OCc2ccccc2-n2cccc21` (stereo not given), the “activity change, negative = cytotoxic” value was 0% (inactive).
With `Nc1c2c(nc3ccccc13)CCCC2`, the Potency result is “inactive”.
Still for that read-out and setting: then `COc1cc2nc(N3CCN(C(=O)c4ccco4)CC3)nc(N)c2cc1OC`, with 26.4 µM (active).
As to `N[C@@H](Cc1c[nH]c2ccc(O)cc12)C(=O)O`, the “activity change, negative = cytotoxic” value was 15.4% (inactive).
As to `COc1ccc(CCN(C)CCCC(C#N)(c2ccc(OC)c(OC)c2)C(C)C)cc1OC` (stereo not given), the “activity change, negative = cytotoxic” value was 13.5% (inactive).
In the case of `O=C1c2c(O)ccc(O)c2C(=O)c2c(NCCNCCO)ccc(NCCNCCO)c21`, the Potency was 469 nM (active) and 668 nM (active).
Turning to `O=C1Cc2cc(CCN3CCN(c4nsc5ccccc45)CC3)c(Cl)cc2N1`, the “activity change, negative = cytotoxic” value is -5.4% (inactive).
`CCOC(=O)c1ncn2c1CN(C)C(=O)c1cc(F)ccc1-2`: the “activity change, negative = cytotoxic” value was 9.22% (inactive).
As for `CN(C)C(=N)N=C(N)N`, the Potency result was “inactive”.
As for `NC(=O)OCC(COC(N)=O)c1ccccc1`, the Potency result is “inactive”.
